In ChEMBL document CHEMBL4513146, “CO-ADD screening of Karazin Kharkiv National University (Ukraine) compounds”:
Fewer than 10 of roughly 21,000 compounds showed an effect of 50% or more. The list is a sample of the results. Measured potencies and affinities stand elsewhere.

System: Acinetobacter baumannii
Settings: Concentration 32 ug.mL-1;; ASSAY_TEST Inhibition of Bacterial Growth; detection method Absorption (OD600); MEDIA CAMHB; plate type 384well; NBS; CORNING #3640; time 18 hr

| Compound | Inhibition [%] |
| --- | --- |
| Cc1ccc(NC(=O)Cn2nc3c4c5c(sc4ncn3c2=O)CCCC5)c(Cl)c1 | -9.66 |
| COc1cccc(-n2ccn3c(SCC(=O)c4ccc(C)cc4)nnc3c2=O)c1 | -4.26 |
| COc1ccc(-c2cc3c4nn(CC(=O)Nc5cc(OC)cc(OC)c5)c(=O)n4ccn3n2)cc1 | -11.34 |
| CCc1nnc2c(S(=O)(=O)N(Cc3cccc(C)c3)c3cccc(Cl)c3)cccn12 | 8.48 |
| CCOc1ccc(C(=O)Cn2nc3n(CCC(C)C)c(=O)c4sccc4n3c2=O)cc1 | 1.79 |
| O=C(CSc1nnc2c(=O)n(-c3ccc(Br)cc3)ccn12)Nc1cc(F)ccc1F | 0.45 |
| CCOc1ccc(-n2ccn3c(SCC(=O)c4ccc(C)cc4)nnc3c2=O)cc1 | 4.11 |
| CCOc1ccc(NC(=O)Cn2nc3c(Oc4ccc(C)cc4)nccn3c2=O)cc1 | 0.89 |
| CCc1nnc2ccc(S(=O)(=O)N(Cc3ccc(OC)cc3)c3cccc(F)c3)cn12 | -12.55 |
| COc1ccc(NC(=O)Cn2nc3c4c5c(sc4ncn3c2=O)CCCC5)cc1 | -5.35 |
| COc1ccccc1NC(=O)Cn1nc2c3c4c(sc3ncn2c1=O)CCCC4 | -5.75 |
| O=C(CSc1nnc2c(=O)n(-c3cccc(F)c3)ccn12)Nc1ccc(Br)cc1 | 3.4 |
| COc1cccc(Oc2nccn3c(=O)n(CC(=O)Nc4ccc5c(c4)OCO5)nc23)c1 | 0 |
| Cc1ccc(-c2ccc3nn(CC(=O)Nc4ccc(C#N)cc4)c(=O)n3n2)cc1C | 6.14 |
| CCCc1nnc2c(=O)n(CC(=O)Nc3ccc(C(C)=O)cc3)c3ccccc3n12 | 9.58 |
| Cc1ccc(-c2cc3c4nnc(SCC(=O)Nc5ccc(C#N)cc5)n4ccn3n2)cc1 | -8.65 |
| CCOc1ccc(NC(=O)Cn2nc3c(Oc4cccc(OC)c4)nccn3c2=O)cc1 | 5.77 |
| Cc1ccc(F)cc1NC(=O)CSc1nc2ccccc2n2c(C)nnc12 | 5.49 |
| Cc1ccc(Oc2nccn3c(=O)n(CC(=O)Nc4ccc(C)cc4Br)nc23)cc1 | 2.31 |
| CCCCn1c(=O)c2sccc2n2c(=O)n(CC(=O)c3ccc(C)cc3C)nc12 | -4.56 |
| O=C(Cn1nc2nc(Nc3ccc(F)cc3)ccn2c1=O)Nc1cc(F)ccc1F | 12.46 |
